Source: PubChem BioAssay
Compounds with a hit are over-represented: about 3.5% of the library has one in this group of screens.
DNMT1 block = DNMT1 (human) enzyme inhibition | actives 0.83% (n = 360,000) | DNMT1 molecular beacon, Hinp1I cleavage, fluorescence | P26358 | AID 588458 | inhibition (reported as % activation of signal), % at 10 µM; in the data active = inhibition above about 50%
UHRF1 binding = blocks human UHRF1 binding to methylated DNA; Q96T88; UHRF1 binding to methylated oligo, TR-FRET; inhibition, % at 4.4 µM; actives 0.75% (n = 370,000); in the data active = inhibition above about 21%;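 note: UHRF1 SRA domain binding a hemimethylated CpG hairpin DNA probe; 0% = median of test compound wells and 100% = reference inhibitor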
PG9 Ab binder = binds the HIV-1 gp120 antibody PG9; actives 0.43% (n = 360,000); TR-FRET gp120-PG9 antibody binding; inhibition, % at 6.7 µM; in the data active = inhibition above about 8.5%
MBD2 DNA inh = inhibitors of human MBD2 binding to methylated oligonucleotide. TR-FRET. inhibition, % at 4.4 µM. actives 0.31% (n = 370,000). AID 686964; in the data active = inhibition above about 13%
Target sequence (Q9UBB5 whole entry, looked up): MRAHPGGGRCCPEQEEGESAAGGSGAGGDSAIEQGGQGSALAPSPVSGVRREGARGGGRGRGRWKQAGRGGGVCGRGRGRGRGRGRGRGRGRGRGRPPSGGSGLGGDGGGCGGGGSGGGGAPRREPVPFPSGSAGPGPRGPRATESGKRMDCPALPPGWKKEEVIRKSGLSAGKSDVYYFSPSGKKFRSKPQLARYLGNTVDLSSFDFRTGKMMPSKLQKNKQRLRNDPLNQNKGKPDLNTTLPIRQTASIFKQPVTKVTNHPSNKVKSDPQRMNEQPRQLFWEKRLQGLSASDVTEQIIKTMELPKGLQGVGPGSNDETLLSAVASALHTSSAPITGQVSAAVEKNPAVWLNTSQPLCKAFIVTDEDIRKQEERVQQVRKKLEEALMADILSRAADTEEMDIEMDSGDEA
LEDGF integ inh = blocks HIV-1 LEDGF/p75-dependent DNA integration; inhibition, % at 3.7 µM; AID 743269; actives 0.64% (n = 370,000); TR-FRET IN-LEDGF/p75 DNA integration, Eu/Cy5;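 active = inhibition above the screen-wide mean plus 3 SD, cut at about 13% in these data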;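 note: signal is the Cy5 over europium emission ratio at 671 and 618 nm; 0% = plate median of compound wells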
rCAG binder = molecules binding r(CAG) RNA repeats. r(CAG) RNA repeat, TO-PRO-1 dye displacement fluorescence. inhibition, % at 3 µM. actives 1.3% (n = 370,000);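 active = inhibition above the plate cutoff, the mean of all test compounds on that plate plus 3 SD, cut at about 35% in these data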;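 note: 0% = DMSO alone and 100% = 100 µM mitoxantrone as full dye displacement; higher means more dye released from RNA so lower well fluorescence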
Active calls of the source: *; . = no result given; + = active, no number.

SMILES	DNMT1 block	UHRF1 binding	PG9 Ab binder	MBD2 DNA inh	LEDGF integ inh	rCAG binder
Cc1cc(C(=O)OCC(=O)NC2CC2)ccc1[N+](=O)[O-]	3.5	80.3*	-0.4	3.7	-2.2	-0.8
CCN(C[C@H]1N[C@@](Cc2ccccc2)(C(=O)OC)[C@H]2C(=O)N(C)C(=O)[C@@H]12)S(=O)(=O)c1ccc(OC(F)(F)F)cc1	-0.2	20.8*	1.5	2.5	1.5	-0.1
COc1cc(S(=O)(=O)N(Cc2cccnc2)Cc2ccco2)ccc1-n1cnnn1	11.1	21.2*	-0.2	11.5	8.8	4.8
COc1ccc(Cl)cc1-c1noc([C@@H]2O[C@H](CO)[C@@H](O)[C@H]2O)n1	1.6	-1.3	2.4	-2.7	1.4	2.2
c1ccc(CN2CCN(c3nc(-c4ccccc4)nc4ccccc34)CC2)cc1	-7.8	20.9*	-1.4	7.0	-1.2	0.1
CCOc1ccc2c(c1)[nH]c(=S)n2C	-1.7	38.7*	0.1	-1.3	-0.9	-0.8
Cc1cc2nc(C(C)(C)C)c(Cc3ccccc3)n2c(C)c1Br	11.6	-2.8	-0.2	-1.1	2.3	4.4
O=C(NC1CCCCC1)C(c1cccc2ccccc12)n1c(=O)c(-c2ccco2)nc2ccccc21 (stereo not given)	.	-7.4	1.6	1.3	3.3	35.3*
CCCCCn1c(=O)[nH]c2cc(C(=O)NCc3ccc4c(c3)OCO4)ccc2c1=O	25.3	30.0*	1.3	1.6	-2.3	1.0
COc1ccc(-c2coc3c(C)c4oc(=O)c(CC(=O)O)c(C)c4cc23)cc1	-0.1	3.3	0.0	1.9	-4.6	6.2
CC(C)C[C@@H](C(=O)NCC1CCCO1)N1C(=O)N2CCc3c([nH]c4ccccc34)[C@@]2(C)C1=O (stereo not given in full)	5.2	8.5	2.5	-1.8	-4.2	-3.9
CC(C)(O)C#Cc1ccc(N2C(c3ccsc3)=Cc3ccc(F)cc3C2c2c[nH]c3ccccc23)cc1 (stereo not given)	.	-2.4	-1.4	-6.7	-4.8	7.8
CC(=O)Nc1ccc(NC(=O)CSc2ncnc3sc(C)c(C)c23)cc1	-1.7	-0.1	-0.5	1.8	-1.7	2.1
C/C(=N\NC(=O)c1ccc(Cl)c(Cl)c1)c1ccc(Br)s1	23.9	-2.0	-2.3	-7.3	2.4	-1.0
CCN(CC)c1nc(C(F)(F)F)nc2c1nnn2Cc1ccccc1	3.9	38.9*	-1.5	4.0	-3.6	-4.6
Cc1cc(NC(=O)CSCC(=O)N2CCN(c3cccc(C(F)(F)F)c3)CC2)no1	2.6	-0.4	-2.1	-2.3	-0.2	-13.7
COc1ccc(C(=O)OCC(=O)c2ccc3c(c2)NC(=O)CO3)cc1OC	-0.8	58.5*	-1.5	-3.0	2.7	0.8
CC1=C(C(=O)N(C)C)CC(CC(=O)NCCN2CCOCC2)C(=O)N1CCCN1CCCC1=O (stereo not given)	5.5	21.6*	-0.7	6.7	1.1	0.1
Cc1nc(-c2ccccc2)sc1-c1ccnn1C	-1.7	43.0*	-1.9	2.1	-9.0	-3.1
CCN(CC(=O)Nc1c(F)cccc1F)C(=O)c1ccc2c(c1)C(=O)N(c1ccccc1C)C2=O	2.3	0.3	-0.7	3.3	-0.8	1.4
COc1cc(-c2nnc(NC(=O)c3ccc(S(=O)(=O)N4CCOCC4)cc3)o2)cc(OC)c1OC	.	82.5*	0.6	-3.4	-1.9	2.0
CCCC1=Nc2cc(C(=O)N3CCC(C(=O)OCC)CC3)ccc2Sc2ccccc21	-7.5	2.8	-2.3	-1.6	2.9	-5.5
C/C(=N\NC(=O)c1ccc(Br)cc1)C1C(=O)c2ccccc2C1=O	-9.6	-7.2	0.4	-10.3	-6.5	47.6*
COc1cc(C)c(C(=O)Oc2cc(C)c(C(=O)O)c(O)c2)c(O)c1	-3.7	2.9	-1.3	10.0	-0.6	34.7*
CCCn1c(N)c(C(=O)CN(C)CC(=O)Nc2cc(C)ccc2C)c(=O)[nH]c1=O	2.5	-2.1	0.1	-6.8	4.7	0.7
SMILES	DNMT1 block	UHRF1 binding	PG9 Ab binder	MBD2 DNA inh	LEDGF integ inh	rCAG binder
CC1(C)C[C@@H]1C(=O)N/C(=C\CCCCSC[C@H](N)C(=O)O)C(=O)O	1.4	-2.7	1.1	-2.1	1.8	19.6
N#Cc1c(NC(=O)c2ccc(Br)o2)n(-c2ccccc2)c2nc3ccccc3nc12	51.2*	6.1	-0.1	-1.0	7.1	22.3
Nc1c(/C=C2/C=CC(=O)C(O)=C2)c(=O)nc2sc(CC(=O)N3CCCCC3)nn12	81.3*	26.2*	-3.6	6.2	15.8*	28.6
COc1ccc(CCNC(=O)c2cc3c(=O)n4ccccc4nc3n(CCCN3CCOCC3)c2=N)cc1	1.1	23.6*	0.8	-4.5	-0.2	6.2
CN(Cc1ccon1)C(=O)C1CCN(C2CCN(CCCc3ccccc3)CC2)CC1	0.6	-0.9	-1.9	0.6	-0.9	-9.0
O=C(c1ccc(=O)[nH]c1)N1CCN(S(=O)(=O)c2ccc3ccccc3c2)CC1	1.1	4.5	0.2	0.1	-5.1	0.6
OCCCCNCc1cc(Br)ccc1OCc1ccccc1	-0.9	29.3*	-2.0	10.5	0.5	6.6
O=C(NC1CCCCN(Cc2cccc(F)c2)C1=O)c1cccc(C(F)(F)F)c1 (stereo not given)	.	1.9	.	4.7	3.1	-0.7
Cn1cccc1C(=O)N1CCN(S(=O)(=O)c2ccc(C(C)(C)C)cc2)CC1	.	-1.7	.	2.6	0.3	3.1
COCCNC(=O)C1(C)CCCN(C(=O)c2cccnc2SC)C1 (stereo not given)	-1.0	4.8	-1.8	-1.0	1.2	0.3
CC(C)CCn1nnnc1C(c1ccc(F)cc1)N1CCC(C(N)=O)CC1 (stereo not given)	-1.4	21.7*	-3.1	7.2	3.3	-4.9
CC1(C(=O)NCc2ccc(Cl)cc2)CCN1C(=O)Cc1cccc2ccccc12 (stereo not given)	-2.0	3.3	-0.3	4.3	-3.7	0.2
COC(=O)C1CN(C2CCCC2)CCS(=O)(=O)N1Cc1cn(Cc2ccc(Cl)cc2)nn1 (stereo not given)	.	9.4	.	6.1	4.8	-1.3
NC(=O)c1ncn([C@@H]2O[C@H](CNCc3cccc4c3sc3ccccc34)[C@@H](O)[C@H]2O)n1	27.8	21.5*	0.5	8.6	-2.2	1.5
CNC1=C(N(C(C)=O)c2ccc(Br)cc2)C(=O)c2ccccc2C1=O	24.4	0.3	-2.5	-19.8	23.4*	1.6
CCN(CC)c1ccc(-c2nnc(SCC(=O)N(CCOC)c3c(N)n(CC(C)C)c(=O)[nH]c3=O)o2)cc1	2.0	80.4*	-2.0	0.5	-0.6	-6.0
COc1cccc(CNC(=O)CCC2CCCN(C(=O)c3ccoc3)C2)c1 (stereo not given)	-0.6	24.8*	-1.2	11.4	-5.4	-3.9
CC(=O)Nc1ccccc1OCC(=O)NC(C)c1ccccc1 (stereo not given)	-0.8	21.5*	-2.3	2.2	-1.2	0.7
O=C(c1sccc1Cl)N1CCC(n2nnc3ncccc32)CC1	.	-0.5	.	-5.0	7.4	-0.7
O=C(Nn1cnnc1)c1ccc(Cl)c([N+](=O)[O-])c1	-1.9	24.7*	-2.1	-0.3	-3.1	-2.0
Clc1cccc(Cc2c(C3CCCCC3)nc3ccc(Cl)cn23)c1	15.1	9.1	1.6	-0.1	-2.5	11.6
CC(=O)Nc1ccc2nc(NC(=O)COc3ccccc3C)sc2c1	1.3	3.6	-0.6	1.9	-7.0	7.9
N#CC(C#N)=C1C=C2C=C(N3CCOCC3)CCC2CC1 (stereo not given)	+	-76.7	-4.4	-16.9	3.6	-357.2
